Compound activity (PubChem BioAssay)
Most compounds without a hit are left out; they make up all but 2% or so of the library.
TR SRC2 fluor cs – counter-screen for TRb-SRC2 inhibitors: fluorescence interference; TRb/SRC2 Texas Red total fluorescence interference; Potency, µM (top dose mostly 106 µM); 280,000 compounds, 0.29% hits; active = well fitted curve in either direction with a large enough effect; inconclusive = small, poorly fitted or top-dose-only effect
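Human TRb ligand-binding domain at 0.6 uM with 20 nM Texas Red SRC2 peptide in Tris buffer containing 1 uM T3 and 5% DMSO, incubated with compound 5 h at ambient temperature. Total fluorescence (555/632 nm) calculated as parallel + 2 × perpendicular.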
HTT ATP protect – Huntington cell model cytoprotection by ATP luminescence; Potency, µM (top dose mostly 56.4 µM), usual class: activators; PC12 HTT-Q103 induced, cytoprotection, ATP luminescence, 40 h; 230,000 compounds, 0.14% hits; note: nearly all actives have a fitted effect of over 45% in size
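Readout: ATPlite luminescence (ATP level). Model: stable PC12, inducible Htt exon1 Q103-GFP. Inducer: tebufenozide, 100 nM final. Compounds: dose series. No G418 in medium.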
FBPA coupling cs – coupling enzyme interference in Giardia aldolase counter-screen; coupling enzyme system counterscreen, AmpLite Red fluorescence; activity change, negative = inhibition, % at 58.2 µM, hits read low; 290,000 compounds, 0.67% hits; in the data active = activity change below about -30%
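Counterscreen of the coupled detection system alone, without aldolase: glyceraldehyde-3-phosphate coupling enzymes plus AmpLite Red readout. Compounds at 57.5 uM final, 10 min RT preincubation, 20 min RT reaction, fluorescence 525/598 nm.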
TRb-SRC2 inh – TRbeta-SRC2 interaction inhibition | TRbeta-SRC2 peptide binding, fluorescence polarization; receptor liganded with 1 µM T3 | Potency, µM (titrated, usually from 106 µM), actives largely listed as inhibitors | 280,000 compounds, 0.065% hits | AID 1469; note: nearly all actives have a fitted effect of over 50% in size
Target sequence (P10828 whole entry, looked up): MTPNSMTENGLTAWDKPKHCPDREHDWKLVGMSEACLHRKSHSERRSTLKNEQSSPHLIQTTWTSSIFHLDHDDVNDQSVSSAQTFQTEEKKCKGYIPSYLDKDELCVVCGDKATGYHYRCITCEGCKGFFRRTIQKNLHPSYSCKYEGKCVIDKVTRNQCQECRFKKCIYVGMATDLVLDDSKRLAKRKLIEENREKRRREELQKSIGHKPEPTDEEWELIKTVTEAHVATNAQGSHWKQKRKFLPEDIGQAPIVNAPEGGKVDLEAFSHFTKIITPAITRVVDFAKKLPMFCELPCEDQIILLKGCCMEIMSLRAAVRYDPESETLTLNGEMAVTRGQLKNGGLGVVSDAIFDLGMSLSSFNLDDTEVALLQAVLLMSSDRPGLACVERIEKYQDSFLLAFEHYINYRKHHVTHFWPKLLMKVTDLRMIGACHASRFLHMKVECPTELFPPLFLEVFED
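Polarization signal, normalized between peptide-alone and full complex controls, measured compound effects on T3-liganded human TRb LBD (0.6 uM) binding 20 nM Texas Red SRC2 peptide after 5 hr.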
JMJD2E inh – inhibitors of human JMJD2E histone demethylase | B2RXH2 | JMJD2E catalytic domain, FDH-coupled NADH fluorescence (FDH is formaldehyde dehydrogenase) | Potency, µM (titrated, usually from 57.1 µM), usual class: inhibitors | 230,000 compounds, 1.6% hits | AID 2147; active = well fitted inhibition curve with a large enough effect, not every such curve was filed as active; inconclusive = small, poorly fitted or top-dose-only effect, or another doubt; inactive = no such curve, though single readings can be large or run the other way; note: nearly all actives have a fitted effect of over 50% in size
HttQ103 aggreg – mutant huntingtin aggregation inhibition | AID 1688 | PC12 HttQ103-GFP aggregates, Acumen cytometry, 40 h | Potency, µM (doses to about 46.1 µM), most hits filed as inhibitors | 220,000 compounds, 1.1% hits; note: nearly all actives have a fitted effect of over 60% in size
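Using laser scanning cytometry, GFP-positive aggregates were counted after lysis of PC12 cells induced with 100 nM tebufenozide to express HTT exon 1 Q103–GFP. Compounds were tested in titration.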
Numbers stand for hits; - = inactive; ? = inconclusive; . = not tested or not shown; ! = repeats disagree; [ ] = dose if it differs, or a comment. Unless noted, calls come from the whole dose curve; as a rule, active = well fitted curve in the direction sought with a large enough effect; inconclusive = small, poorly fitted or top-dose-only effect, or another doubt; inactive = no such curve, though single readings can be large; an effect the other way counts as inactive or inconclusive.

SMILES	TR SRC2 fluor cs	HTT ATP protect	FBPA coupling cs	TRb-SRC2 inh	JMJD2E inh	HttQ103 aggreg
CC1=NN(c2ccccc2)C(=O)C1C=Nc1ccccc1O (centres undefined)	-	-[10 µM]	-	-	31.6µM	-[9.22 µM]
CCOC(=O)C1CCN(C(=O)Nc2ccc3nc(-c4ccco4)c(-c4ccco4)nc3c2)CC1	?	-	-45	-	?	-
O=C1/C(=C/c2cccs2)SC(=S)N1NS(=O)(=O)c1ccccc1	-	-[10 µM]	-	-	-	-[9.22 µM]
COc1ccc(C2=Nn3c(nnc3-c3cccc(OC)c3OC)SC2)c(OC)c1	-	.	-	-	.	.
Cc1ccccc1N=C/C=C1\N(C)c2ccccc2C1(C)C	44.7µM[fluorescent]	-	-	?	?	14.1µM
O=C(NCc1ccncc1)c1ccc(Oc2ccccc2)cc1	-	-[10 µM]	-	-	-	11.2µM
CCN(CC)CCCNC(=O)c1nn(C)c2c1CS(=O)(=O)c1ccccc1-2	?	.	.	-	.	.
Cc1cc(-n2c(C)cc(C(=O)CSc3nnc4sc5ccccc5n34)c2C)no1	-	-	-	-	-	-
COC(=O)Cc1c(C)c2ccc(OCC(C)=O)c(C)c2oc1=O	-	-	-	-	?	-
COC(=O)CCCC1=CC2=CC(=O)C(C)(OC(=O)c3cccs3)C(=O)C2=CN1c1ccccc1 (centres undefined)	-[11.2 µM]	-[10 µM]	-	-[11.2 µM]	?	.
Cc1cc(/C=C2\Sc3ccccc3N2C)cc(C)[n+]1CC1CCCO1 (centres undefined)	-	-[10 µM]	-	-	-	2.82µM
O=C(Nc1ccc(OCC(F)(F)C(F)F)cc1)c1ccncc1	-	.	-	-	-	?
CC(C(=O)O)N1C(=O)/C(=C/C=C/c2ccco2)SC1=S (centres undefined)	?	-	.	-	0.891µM	-
Cc1ccc(Cl)cc1N1CCN(C(=O)c2cnc(N3CCOCC3)c3ccccc23)CC1	71µM[quencher]	.	.	-	.	.
O=C1NC(=O)C(c2ccccc2[N+](=O)[O-])=C1Nc1ccc(O)c(Cl)c1	-	13µM!	-	-	-	.
O=C(CCC(=O)Nc1ccc(Br)cc1)N/N=C/c1cc([N+](=O)[O-])ccc1O	-	-	-	-	?	?
CC(C)(C)OC(=O)N1CCC(c2c(C(=O)N3CCN(C(=O)c4ccco4)CC3)cnn2-c2ccc(Cl)cc2)CC1	-	.	.	-	.	.
COCCNc1ncnc2c1cnn2-c1cc(Cl)ccc1C	-	.	.	-	.	.
O=C(NCc1cccs1)c1ccc([N+](=O)[O-])cc1	0.1µM[quencher]	-[10 µM]	-	?	-	-
O=Cc1s/c(=N\S(=O)(=O)c2ccccc2)n(CCCCl)c1Cl	-	-	-	-	-	5.01µM
Cc1nn(C(=O)c2cccc([N+](=O)[O-])c2C)c(C)c1S(=O)(=O)N1CCOCC1	-	.	.	-	.	.
CCN1CCS/C1=C\C=C\C1=[N+](CC)CCS1	-	-	-	-	.	1.1µM
Cc1ccccc1NC(=O)C(=Cc1ccc(C(=O)O)cc1)C(=O)Nc1ccccc1C	-	-[10 µM]	-	-	-	6.31µM
Cc1cccc(C(=O)n2nc(-c3cccnc3)nc2NCc2ccccc2)c1	0.0089µM[quencher]	.	.	-	.	.
C/C(=N\NC(N)=S)C1(C)CCCCC1	-	.	-	-	-	-
SMILES	TR SRC2 fluor cs	HTT ATP protect	FBPA coupling cs	TRb-SRC2 inh	JMJD2E inh	HttQ103 aggreg
Cc1cc(C)cc(NC(=O)N2CCN(c3cc(-c4noc(C)n4)ccc3C)CC2)c1	-	.	.	-	.	.
COCCNC(=O)/C(C#N)=C/c1ccc(N2CCOCC2)o1	-	.	-	-	?	?
O=C(NCc1ccccc1Cl)c1ccc(Cn2c(SCc3ccccc3)nc3cccnc32)cc1	-	.	.	-	.	.
Cc1ccc2oc(=O)c3cnn(CC(=O)N4CCN(c5cc(Cl)ccc5C)CC4)c3c2c1	-	.	.	-	.	.
COc1ccccc1NC(=O)c1sc2ncn(Cc3ccc(C)cc3)c(=O)c2c1C	-	-[10 µM]	-	-	?	-
O=C(CSc1nnc2c3ccccc3c3ccccc3c2n1)Nc1ccccc1F	-	-	-40.2	-	-	-
C=CC1=C2C=C(C3CC3)N(CC3CC3)C=C2C(=O)C(C)(OC(=O)c2ccco2)C1=O (centres undefined)	-[11.2 µM]	-[10 µM]	-30.5	-[11.2 µM]	-[11.4 µM]	.
Oc1ccc2ccccc2c1/C=N/Nc1nnc(-c2ncc[nH]2)c2ccccc12	-	-[10 µM]	-	-	-	0.794µM
